# Most compounds without a hit are left out; they make up all but 12% or so of the library.
# AmpC no deterg: qHTS Inhibitors of AmpC Beta-Lactamase (assay without detergent) | P00811 | AmpC nitrocefin hydrolysis, absorbance 480 nm, 0.0001% Triton | Potency, µM (highest dose often 57.1 µM), inactives show at the highest dose activity change, negative = inhibition, actives largely listed as inhibitors | hit rate 0.52% among 330,000 | AID 485341, 2010;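 note: plate controls were no compound for no effect and no enzyme for full effect; nearly all actives have a fitted effect of over 20% in size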
# Target sequence (P00811 whole entry, looked up): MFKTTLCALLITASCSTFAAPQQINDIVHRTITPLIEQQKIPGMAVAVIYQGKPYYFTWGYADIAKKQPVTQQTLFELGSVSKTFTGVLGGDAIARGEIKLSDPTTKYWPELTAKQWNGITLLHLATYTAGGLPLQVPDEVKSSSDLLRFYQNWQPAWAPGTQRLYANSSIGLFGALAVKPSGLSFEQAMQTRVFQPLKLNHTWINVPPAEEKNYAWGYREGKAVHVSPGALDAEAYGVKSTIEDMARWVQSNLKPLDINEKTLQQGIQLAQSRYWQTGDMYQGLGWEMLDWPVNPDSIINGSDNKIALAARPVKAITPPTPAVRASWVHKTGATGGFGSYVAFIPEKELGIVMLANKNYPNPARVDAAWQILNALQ
#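 20 mM phosphate pH 7.0 + 0.01% (detergent screen) or 0.0001% Triton X-100; 5.3 nM AmpC reagent; cpd preinc 15 min RT; nitrocefin (800 uM stock) to start; A480 q20 s × 4 min; Activity was normalised to no-enzyme and no-compound control wells.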
# Pf growth 96h: Primary qHTS for delayed death inhibitors of the malarial parasite plastid, 96 hour incubation; Potency, µM (doses to about 28.7 µM), inactives show at the highest dose activity change, negative = inhibition, actives largely listed as inhibitors; hit rate 6.9% among 320,000; P. falciparum luciferase reporter growth, 96 h; note: % is set by controls: 0 for no effect and ±100 for the full control effect
#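 Two parasite generations (96 h, 37 C, 5% CO2) of compound exposure in infected erythrocytes (0.05% parasitemia, 2% hematocrit). Luciferase-reporter P. falciparum; decreased luminescence indicates inhibited growth, aimed at apicoplast-acting delayed death.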
# AmpC detergent: qHTS Inhibitors of AmpC Beta-Lactamase (assay with detergent); hit rate 0.041% among 370,000; P00811; AmpC hydrolysis of nitrocefin, absorbance 480 nm, 0.01% Triton; Potency, µM (highest dose often 114 µM), for the others: at the top dose activity change, negative = inhibition, most hits filed as inhibitors;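 note: 0% = no-compound wells and -100% = no-enzyme wells; nearly all actives have a fitted effect of over 25% in size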
#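 AmpC (5.3 nM in the dispensed reagent) in 20 mM phosphate pH 7.0 with 0.01% (detergent screen) or 0.0001% Triton X-100 was preincubated with compounds for 15 min at room temperature. Nitrocefin was then added from an 800 uM solution, and hydrolysis was followed at 480 nm.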
# Sm TGR block: qHTS Assay for the Inhibitors of Schistosoma Mansoni Peroxiredoxins; purified TGR, DTNB reduction, TNB absorbance 405 nm; Potency, µM (titrated, usually from 114 µM), without a hit: at the top dose activity change, negative = inhibition, most hits filed as inhibitors; hit rate 3% among 360,000; AID 485364, 2010; note: % is set by controls: 0 for no effect and ±100 for the full control effect; nearly all actives have a fitted effect of over 60% in size
#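 First, TGR (20 nM dispensed) and NADPH were mixed with compound. Second, a 15 min room-temperature incubation followed. Third, further NADPH and then DTNB were added to start the reaction. Finally, TNB absorbance was monitored kinetically.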
# Pf growth 48h: Primary qHTS for delayed death inhibitors of the malarial parasite plastid, 48 hour incubation; P. falciparum luciferase growth in erythrocytes, 48 h; Potency, µM (series often up to 28.7 µM), inactives show at the highest dose activity change, negative = inhibition, usual class: inhibitors; hit rate 5.9% among 310,000; AID 504832, 2011; note: % is set by controls: 0 for no effect and ±100 for the full control effect
#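 Luciferase-expressing parasites in RBCs, 2% Hct / 0.1% parasitemia final; RPMI 1640 + 0.5% Albumax; 37 C, 5% CO2, one generation; luminescence read-out, lower signal = inhibition.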
# SARS PLP yeast: qHTS of Yeast-based Assay for SARS-CoV PLP; S. cerevisiae expressing SARS-CoV PLpro, growth rescue; Potency, µM (highest dose often 32.9 µM), for the others: at the highest dose activity, positive = growth rescue, most hits filed as activators; hit rate 0.19% among 330,000; calls by dose curve; note: 0% is about no effect; nearly all actives have a fitted effect of over 55% in size
# * hit, by the source's call; ? = inconclusive; · = no result given; [ ] = another dose, or the depositor's remark. Unless noted, calls come from the whole dose curve; as a rule, active = well fitted curve in the direction sought with a large enough effect; inconclusive = small, poorly fitted or top-dose-only effect, or another doubt; inactive = no such curve, though single readings can be large; an effect the other way counts as inactive or inconclusive. Potency is the fitted concentration of half-maximal effect.
SMILES,AmpC no deterg,Pf growth 96h,AmpC detergent,Sm TGR block,Pf growth 48h,SARS PLP yeast
Cc1onc(-c2ccccc2)c1C(=O)O/N=C(\N)c1ccc([N+](=O)[O-])o1,-39%,12µM*,-14%,?,?,-3%
O=C(CN1CCN(CCN2C(=O)c3cccc4cccc(c34)C2=O)CC1)c1ccc(Cl)cc1,45%,?,-11%,14µM*,?,-17%
COc1ccc(S(=O)(=O)N2CCc3ccccc32)cc1C(=O)OCC(=O)c1c(N)n(C)c(=O)n(C)c1=O,-34%,-15%,4%,0%,4.1µM*,-1%
O=C(Nc1ccc(-c2nc3ccccc3o2)cc1)c1ccc(N2CCOCC2)c([N+](=O)[O-])c1,-19%,?,5%,-29%,-3%,-3%
CCN(CC)CCSc1nnc2c3cc(F)ccc3n(Cc3ccccc3)c2n1,53%,5%,?,0%,·,4%
Cc1ccc(-n2nc(C)c3c(C(=O)NCc4ccc(F)cc4)cc(C)nc32)cc1,·,·,14%,9%,·,·
COC(=O)c1cccc(Nc2c(-c3ccc(O)c(OC)c3)nc3nc[nH]n23)c1,·,·,-1%,40µM*,·,·
CCOc1ccccc1NC(=O)c1cnccn1,-17%,12µM*,?,-14%,?,?
COc1cccc(NC(=O)Cn2c(=O)n(-c3cccc(OC)c3)c(=O)c3c4c(sc32)CCCC4)c1,·,·,13%,2%,·,·
Cc1ccc(C(CC(=O)O)NC(=O)CN2C(=O)c3ccccc3C2=O)cc1 (stereo not drawn),-18%,3%,-21%,-8%,-6%,1%
O=C(CCCOc1ccccc1)N1CCN(c2ccc(F)cc2)CC1,72%,12µM*,-5%,-11%,·,9%
CC1(C)CC(=O)C2=C(C1)NC(Nc1nc3ccccc3o1)=NC21CCCCC1,-16%,9.3µM*,?,-1%,?,-14%
C=CCOc1ccc(C2C(C#N)=C(N)N(Nc3ccccc3)C3=C2C(=O)CCC3)cc1OC (stereo not drawn),-6%,4.7µM*,0%,-3%,8.3µM*,8%
COC(=O)c1ccc(C(=O)OC)c(NC(=O)c2cnn3c(C(F)F)cc(-c4ccccc4)nc23)c1,·,·,2%,16%,·,·
CC1=C(C(=O)Nc2cc(C)ccc2C)C(c2cccs2)NC(=S)N1 (stereo not drawn),-21%,29%,-3%,2%,-1%,1%
Cc1c(CNC2CCCCC2)c(C(=O)O)c(C)n1Cc1ccccc1F,·,·,3%,-4%,·,·
NC(=S)N/N=C1\CC(c2ccc3c(c2)OCCO3)Oc2ccc(F)cc21 (stereo not drawn),-35%,12µM*,9%,17%,?,-2%
O=C(CCS(=O)(=O)Cc1ccccc1)N1CCc2ccccc2C1,-22%,·,-10%,28µM*,1%,-4%
O=C(Cc1coc2ccc3ccccc3c12)NCc1ccccc1,-21%,?,?,-17%,·,3%
Oc1ccccc1CN1CCC(C(O)(c2ccccc2)c2ccccc2)CC1,3%,0%,-11%,0%,7.4µM*,-2%
Cc1ccc(NC(=S)NCc2ccc(Cl)cc2)c(OC(F)F)c1,?,4.1µM*,-1%,-24%,?,-8%
C=CCN1C(=O)/C(=C/c2cccs2)C(=O)NC1=S,-31%,-28%,-5%,10µM*,-4%,4%
COc1ccccc1CNC(=O)C(=O)NCCC1CCCCN1S(=O)(=O)c1ccc(C)cc1 (stereo not drawn),-6%,?,-11%,-2%,12µM*,-4%
Cn1cc(C(=O)N/N=C/c2c(O)ccc3ccccc23)ccc1=O,-8%,28%,-9%,-4%,2.6µM*,1%
O=C(CN1CCSC1=NCc1ccccc1)c1ccc(Cl)c(Cl)c1,-18%,9.3µM*,-2%,-3%,?,-14%
SMILES,AmpC no deterg,Pf growth 96h,AmpC detergent,Sm TGR block,Pf growth 48h,SARS PLP yeast
CC1CCN(C(=O)c2cccc(NC(=O)c3nsc4ccccc34)c2)CC1,·,·,24%,0%,·,·
COc1ccc(C)cc1NC1(c2ccccc2)C(=O)c2ccccc2C1=O,·,·,-1%,15%,·,·
C=CCOC(=O)C1=C(C)OC(N)=C(C#N)C1c1ccc2c(c1)OCO2 (stereo not drawn),5%,10µM*,-12%,-12%,-27%,13%
Cc1ccc(CN(C)C(=O)c2cc(Br)c(Br)s2)o1,-29%,6%,-8%,50µM*,3%,8%
CCOC(=O)CCn1nc(C)c2c(C)n(-c3ccccc3)nc2c1=O,·,·,18%,5%,·,·
Cc1ccc(CSc2nc3c(c(N(C)C)n2)CCCC3)cc1,-25%,?,-8%,-4%,13µM*,-36%
Cc1cc(C)n2nc(SCC(=O)N(CCC#N)c3ccccc3F)nc2n1,-15%,?,-3%,-2%,?,-5%
CCC(C(=O)Nc1ccccc1OC)n1c(C(=O)OC)cc2ccsc21 (stereo not drawn),-16%,?,?,-16%,12µM*,-9%
COc1ccc(S(=O)(=O)N(C)c2ccc(C(=O)N3CCN(c4ccccc4)CC3)cc2)cc1OC,196%,?,-14%,1%,15µM*,5%
CC1(N(O)/C=C2\C=CC=CC2=O)CCCCC1=O (stereo not drawn),-6%,21%,-3%,18%,43%,0%
C(=N\Nc1ccc2nncn2n1)/c1ccccn1,-25%,9.3µM*,1%,20%,-75%,-1%
COCCNC(=O)c1[nH]c2cc(C)ccc2c1Sc1ccc(Cl)cc1,·,·,-1%,2%,·,·
CC(NC(=O)CCCc1nnc2n(C)c(=O)c3sccc3n12)c1ccccc1 (stereo not drawn),8%,13µM*,-6%,1%,15%,2%
Cc1c(C(=O)OCCOc2ccc(Br)cc2)sc(=S)n1C,-7%,-6%,-6%,7%,1%[5.75 µM],1%
O=C1CC(c2ccc3c(c2)OCO3)c2cc3c(cc2N1)OCO3 (stereo not drawn),·,?,8%,6%,?,·
Cn1c(=O)[nH]c(=O)c2c1nc(SCCN1CCCCC1)n2Cc1ccccc1,-7%,-22%,?,3%,?,-2%
CC(C)(C)OC(=O)N1CCC(NC(=O)c2nc[nH]c2C(=O)NCc2ccccc2)CC1,3%,?,3%,-36%,?,0%
Cc1ccc2nc(N(CCCN(C)C)C(=O)CCc3ccccc3)sc2c1,193%,?,-12%,-19%,?,-28%
Cc1ccc(CNC(=O)Cn2c(=O)n(-c3ccc(Cl)cc3)c(=O)c3c(C)c(C)sc32)cc1,·,·,8%,-7%,·,·

# Assay outcomes deposited in PubChem by National Center for Advancing Translational Sciences (NCATS).
